Laboratory results published in ChEMBL document CHEMBL1157539, “Thousands of chemical starting points for antimalarial lead identification” (Nature, 2010).

How the values were obtained:
Assay type in all cases: functional
[1] = system: Plasmodium falciparum; assay: GSK_TCMDC: Inhibition of Plasmodium falciparum 3D7 in whole red blood cells, using parasite LDH activity as an index of growth. Test compounds present at 2uM
[2] = system: Plasmodium falciparum; assay: GSK_TCMDC: Inhibition of Plasmodium falciparum Dd2 in whole red blood cells, using parasite LDH activity as an index of growth. Test compounds present at 2uM
[3] = system: HepG2; assay: GSK_TCMDC: Percent inhibition of human HepG2 cell line. Test compounds present at 10uM.

| Compound | Inhibition [1] [%] | Inhibition [2] [%] | Inhibition [3] [%] |
| --- | --- | --- | --- |
| C#CCCC(=O)Nc1cccc(-c2cccc(-c3nc4cc(C(F)(F)F)ccc4[nH]3)c2)c1 | 90 | 45 | 14 |
| COc1cc(NC(=O)N2CCOC(CCN3CCC4(CCc5ccccc54)CC3)(c3ccc(Cl)c(Cl)c3)C2)cc(OC)c1 (stereo not drawn) | 87 | 50 | 29 |
| COc1ccc(C=NNc2nc(O)cc(-c3ccccc3)n2)cc1OC | 92 | 93 | 22 |
| Cc1cc(Nc2cccc(C(F)(F)F)c2)nc(NCc2ccccc2)n1 | 100 | 95 | 17 |
| c1ccc2cc3c(Nc4ccc(N5CCCCCC5)cc4)ccnc3cc2c1 | 94 | 76 | 10 |
| C=CCOc1ccc(C2C(C(=O)OC)=C(C)NC3=C2C(=O)c2ccccc23)cc1OC (stereo not drawn) | 82 | 65 | 0 |
| CCOC(=O)C1=C(C)N=c2sc(=Cc3cc(Cl)ccc3O)c(=O)n2C1c1ccc2c(c1)OCO2 (stereo not drawn) | 96 | 91 | 0 |
| CC(C)Sc1nc2c(c(=O)n1Cc1ccco1)C1(CCCCC1)Cc1ccccc1-2 | 100 | 99 | 10 |
| NC1=NC2(CCCCC2)N(OCCCCCCCCNc2nc(N)nc(N)n2)C(N)=N1.O=C(O)C(F)(F)F | 96 | 99 | 44 |
| C[C@H](NC(=O)c1c(CN2CCC(NC(=O)CC(C)(C)C)CC2)c(-c2cccs2)nc2ccccc12)C1CCCCC1 | 91 | 70 | 0 |
| COc1ccc2nc(C)cc(Nc3ccc(N4CCN(C)CC4)cc3)c2c1 | 100 | 3 | 1 |
